# Results from PubChem BioAssay (EPA / NIEHS).
# Records with an inconclusive call do not appear. Activity calls are given as the source filed them. The calls were made as follows, unless noted: active = hit-call score of the fitted dose curve at least 0.9, where 1 is the maximum; inactive = score below 0.9.
# Tests used:
# [1] = ATG_TAL_CIS: Attagene CIS-FACTORIAL HepG2 Assay for human TAL Basal Promoter (AID 2282966); settings: HepG2 Attagene cis-factorial TAL promoter reporter; actives raise or lower the signal;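 also: background control endpoint measuring basal TAL promoter reporter mRNA not a specific factor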
# Outline: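 HepG2 cells transiently transfected with multiplexed cis-promoter reporter units, dosed 24 h. Reporter mRNA quantified by RT-PCR, 6-FAM labelling, HpaI digestion and capillary electrophoresis; TAL basal promoter serves as background control, fitted bidirectionally versus DMSO.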
# [2] = ATG_TGFb_CIS: Attagene CIS-FACTORIAL HepG2 Assay for human Transforming Growth Factor (TGF) (AID 2282967); settings: HepG2 Attagene CIS TGFb reporter, mRNA transcription; actives raise or lower the signal
# Outline: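 Endogenous TGFB1-linked transcription factor activity read as reporter mRNA via RT-PCR and capillary electrophoresis, 24 h after dosing transiently transfected HepG2 cells. Gain or loss of signal fitted relative to DMSO.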
# [3] = molecular target: Nuclear receptor subfamily 1 group I member 3 (Homo sapiens) (UniProt Q14994); assay: ATG_CAR_TRANS: Attagene TRANS-FACTORIAL HepG2 Assay for human Constitutive Androstane Receptor (CAR) (AID 2282969; active = hit-call score of the fitted dose curve at least 0.9, where 1 is the maximum;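 also: activators raise reporter mRNA above DMSO so AC50 marks induction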); settings: HepG2 Attagene TRANS-FACTORIAL CAR reporter
# Outline: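 HepG2 cells transiently transfected with multiplexed GAL4-UAS reporter units expressing chimeric NR-Gal4 proteins; compound exposure 24 h. Reporter mRNA measured by RT-PCR, 6-FAM labelling, HpaI digestion and capillary electrophoresis; gain-of-signal fitted against DMSO baseline.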
# [4] = molecular target: X-box-binding protein 1 (Homo sapiens) (UniProt P17861); assay: ATG_Xbp1_CIS: Attagene CIS-FACTORIAL HepG2 Assay for human X-box Binding Protein 1 (XBP1) (AID 2282972); settings: HepG2 XBP1 cis-element reporter, Attagene multiplex; actives raise or lower the signal
# Outline: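 After a 24-hour chemical exposure of HepG2 cells carrying cis-regulated reporters, reporter mRNA levels are assessed. Quantification uses RT-PCR, 6-FAM labelling and capillary electrophoresis. Gain- or loss-of-signal is fitted against DMSO.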
# [5] = ATG_M_19_TRANS: Attagene TRANS-FACTORIAL HepG2 Assay for M19 Transcription Factor (Internal Marker) (AID 2282974; active = hit-call score of the fitted dose curve at least 0.9, where 1 is the maximum); settings: HepG2 Attagene TRANS-FACTORIAL M19 internal marker reporter
# Outline: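 Background-control readout: after 24 h chemical exposure of transfected HepG2 carrying GAL4-driven reporter units, RNA was reverse-transcribed, amplified, fluorescently labeled and sized by capillary electrophoresis; gain-of-signal fit against DMSO.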
# [6] = ATG_VDRE_CIS: Attagene CIS-FACTORIAL HepG2 Assay for human Vitamin D Receptor Element (VDRE) (AID 2282968); settings: HepG2 VDRE cis-reporter transcription, actives raise or lower the signal
# Outline: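 HepG2 cells transiently transfected with cis-element reporter units, dosed 24 h; reporter mRNA measured by RT-PCR, 6-FAM labeling, HpaI digestion and capillary electrophoresis. Activity fitted bidirectionally against DMSO baseline.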
# [7] = molecular target: Estrogen receptor (Homo sapiens) (UniProt P03372); assay: ATG_ERa_TRANS: Attagene TRANS-FACTORIAL HepG2 Assay for human Estrogen Receptor alpha (ERa) (AID 2282970; active = hit-call score of the fitted dose curve at least 0.9, where 1 is the maximum); settings: HepG2 Attagene TRANS ERa GAL4 reporter, mRNA
# Outline: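 HepG2 cells transiently transfected with multiplexed GAL4-UAS reporter units read out chimeric NR-Gal4 activity. After 24 h compound exposure, reporter mRNA was quantified by RT-PCR, 6-FAM labeling, HpaI digestion and capillary electrophoresis, relative to DMSO.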
# [8] = ATG_GAL4_TRANS: Attagene TRANS-FACTORIAL HepG2 Assay for GAL4 (Internal Marker) (AID 2282976; active = hit-call score of the fitted dose curve at least 0.9, where 1 is the maximum); settings: HepG2 Attagene TRANS GAL4 internal marker reporter
# Outline: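 Background-control readout: GAL4-UAS reporter transcript in transiently transfected HepG2 cells after 24 h compound exposure. Measured by RT-PCR, 6-FAM primer extension, HpaI digest and capillary electrophoresis; gain-of-signal fit versus DMSO.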
# [9] = molecular target: Steroid hormone receptor ERR1 (Homo sapiens) (UniProt P11474); assay: ATG_ERRa_TRANS: Attagene TRANS-FACTORIAL HepG2 Assay for human Estrogen-Related Receptor alpha (ERRa) (AID 2282971; active = hit-call score of the fitted dose curve at least 0.9, where 1 is the maximum); settings: HepG2 Attagene TRANS reporter, ERRa transactivation
# Outline: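 HepG2 cells transiently transfected with GAL4-UAS reporter units and chimeric NR-Gal4 constructs; after 24 hour compound incubation, reporter mRNA quantified by RT-PCR, fluorescent labelling and capillary electrophoresis, gain of signal versus DMSO.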
# Chain of Estrogen receptor (Homo sapiens) (P03372 whole entry, looked up, the tested form may be a part): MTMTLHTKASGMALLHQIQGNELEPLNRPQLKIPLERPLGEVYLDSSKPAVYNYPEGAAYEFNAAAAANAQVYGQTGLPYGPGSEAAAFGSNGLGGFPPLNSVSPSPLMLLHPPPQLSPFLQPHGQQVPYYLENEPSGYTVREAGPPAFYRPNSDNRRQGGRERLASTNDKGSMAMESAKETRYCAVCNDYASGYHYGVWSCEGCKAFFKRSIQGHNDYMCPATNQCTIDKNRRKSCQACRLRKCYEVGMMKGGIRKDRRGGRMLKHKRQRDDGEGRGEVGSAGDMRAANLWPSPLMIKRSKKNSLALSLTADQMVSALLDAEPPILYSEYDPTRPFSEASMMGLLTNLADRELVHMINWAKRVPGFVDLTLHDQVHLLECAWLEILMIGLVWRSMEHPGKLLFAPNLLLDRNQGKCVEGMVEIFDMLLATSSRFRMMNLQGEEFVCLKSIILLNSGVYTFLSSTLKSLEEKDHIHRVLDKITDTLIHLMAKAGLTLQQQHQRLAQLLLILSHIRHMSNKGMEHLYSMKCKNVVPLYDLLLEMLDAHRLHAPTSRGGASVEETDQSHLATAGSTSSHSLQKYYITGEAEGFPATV
# Chain of Nuclear receptor subfamily 1 group I member 3 (Homo sapiens) (Q14994 whole entry, looked up, the tested form may be a part): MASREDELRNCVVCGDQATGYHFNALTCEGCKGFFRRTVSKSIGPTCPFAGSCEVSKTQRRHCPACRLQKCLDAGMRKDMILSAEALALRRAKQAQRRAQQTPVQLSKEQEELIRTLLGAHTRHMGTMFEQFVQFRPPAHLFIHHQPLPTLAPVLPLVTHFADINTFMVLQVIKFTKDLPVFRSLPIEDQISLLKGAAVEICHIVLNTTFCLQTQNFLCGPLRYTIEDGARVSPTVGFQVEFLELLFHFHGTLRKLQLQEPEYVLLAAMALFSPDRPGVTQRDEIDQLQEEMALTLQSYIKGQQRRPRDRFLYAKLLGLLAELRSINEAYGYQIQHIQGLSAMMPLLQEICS
# Chain of Steroid hormone receptor ERR1 (Homo sapiens) (P11474 whole entry, looked up, the tested form may be a part): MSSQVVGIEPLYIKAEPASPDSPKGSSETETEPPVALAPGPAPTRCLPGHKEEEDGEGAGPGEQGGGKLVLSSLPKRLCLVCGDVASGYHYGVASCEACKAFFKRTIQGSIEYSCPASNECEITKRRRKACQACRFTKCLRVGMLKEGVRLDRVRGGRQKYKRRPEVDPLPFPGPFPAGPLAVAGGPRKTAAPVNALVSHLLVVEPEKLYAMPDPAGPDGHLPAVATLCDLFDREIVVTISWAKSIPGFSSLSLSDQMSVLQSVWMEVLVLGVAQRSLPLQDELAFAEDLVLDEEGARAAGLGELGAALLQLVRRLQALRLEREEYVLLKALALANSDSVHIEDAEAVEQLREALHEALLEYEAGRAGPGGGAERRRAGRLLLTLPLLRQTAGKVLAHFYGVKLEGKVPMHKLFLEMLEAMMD
# Chain of X-box-binding protein 1 (Homo sapiens) (P17861 whole entry, looked up): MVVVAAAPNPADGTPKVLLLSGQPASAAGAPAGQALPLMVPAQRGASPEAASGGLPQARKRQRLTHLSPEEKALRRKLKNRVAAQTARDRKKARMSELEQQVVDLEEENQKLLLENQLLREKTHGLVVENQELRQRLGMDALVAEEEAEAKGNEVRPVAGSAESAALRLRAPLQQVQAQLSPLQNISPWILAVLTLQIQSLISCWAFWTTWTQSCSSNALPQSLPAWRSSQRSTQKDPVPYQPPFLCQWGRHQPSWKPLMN
SMILES,outcome [1],outcome [2],outcome [3],outcome [4],outcome [5],outcome [6],AC50 [7],outcome [7],outcome [8],AC50 [6],outcome [9],AC50 [2]
CC1=CCC(C(C)C)=CC1,inactive,inactive,inactive,inactive,inactive,,,,,,,
CCCc1ccc(O)cc1,inactive,inactive,,inactive,inactive,inactive,12 µM (active),,,,,
CCC(=O)OC/C=C(\C)CCC=C(C)C,inactive,inactive,,inactive,inactive,inactive,,inactive,inactive,,,
CC/C=C\CCOC(=O)C(C)C,inactive,inactive,,inactive,inactive,inactive,,,inactive,,,
COc1ccc(N)c(C)c1,inactive,inactive,inactive,inactive,inactive,,56.5 µM (active),,,100 µM (active),,
CC(=O)c1ccc2ccccc2c1,inactive,inactive,inactive,inactive,inactive,inactive,42.4 µM (active),,inactive,,,
NC(=O)c1cnccn1,inactive,inactive,,inactive,,inactive,,inactive,inactive,,,
C=CC(C)(CCC=C(C)C)OC(=O)CC (configuration not stated),inactive,inactive,inactive,inactive,inactive,inactive,,inactive,inactive,,,
CCCCC(CC)COCCO (configuration not stated),inactive,inactive,inactive,inactive,,inactive,,inactive,inactive,,,
CCCCCC#CC(=O)OC,inactive,inactive,,inactive,inactive,inactive,,inactive,,,,
S=c1[nH][nH]c(=S)s1,inactive,inactive,,,inactive,inactive,,,inactive,,,
O=Cc1ccccc1O,inactive,inactive,inactive,inactive,inactive,inactive,,,,,,
CC(=O)Nc1cc(S(=O)(=O)O)cc2cc(S(=O)(=O)O)c(N=Nc3ccccc3)c(O)c12,inactive,inactive,,,,inactive,,inactive,inactive,,,
CCCCCCCCCCO[C@@H]1O[C@H](CO)[C@@H](O)[C@H](O)[C@H]1O,inactive,inactive,,inactive,inactive,inactive,,,inactive,,,
COC(=O)c1cccc(C(=O)OC)c1,inactive,inactive,inactive,,inactive,inactive,,inactive,inactive,,,
CC1=CC[C@@H](C(C)(C)O)CC1,inactive,inactive,,inactive,,inactive,,inactive,,,,

SMILES,outcome [1],outcome [2],outcome [3],outcome [4],outcome [5],outcome [6],AC50 [7],outcome [7],outcome [8],AC50 [6],outcome [9],AC50 [2]
C=C(C)C(=O)OCCC[Si](OC)(OC)OC,inactive,inactive,,inactive,inactive,,,inactive,,,,
CC(=O)C1=C(C)[C@@H]2C[C@@]3(C1)[C@H](C)CC[C@H]3C2(C)C,inactive,inactive,,inactive,inactive,,2.65 µM (active),,,161 µM (active),,
CCC(C)(C)C1CCC(=O)CC1,inactive,inactive,,inactive,inactive,inactive,28.2 µM (active),,inactive,,inactive,
O=C(O)c1ccc(C(=O)O)c(C(=O)O)c1,inactive,inactive,inactive,inactive,,,,inactive,,,inactive,
CC(=O)CC(=O)N(C)C,inactive,inactive,,inactive,,inactive,,,inactive,,,
C=C1CC/C=C(\C)CC[C@@H]2[C@@H]1CC2(C)C,inactive,inactive,,inactive,,inactive,14.3 µM (active),,inactive,,inactive,
COc1ccccc1NC(=O)CC(C)=O,inactive,inactive,inactive,inactive,inactive,,,,inactive,68.2 µM (active),,
CCO[Si](CC)(OCC)OCC,inactive,,,inactive,,inactive,,,inactive,,,160 µM (active)
COC(=O)C(C)Oc1ccc(Oc2ncc(C(F)(F)F)cc2Cl)cc1 (configuration not stated),inactive,,inactive,inactive,,,,inactive,inactive,42.8 µM (active),,133 µM (active)
Cc1cccc(O)c1,inactive,inactive,inactive,inactive,,,,inactive,,,,
OC[C@@H](O)[C@H](O)[C@@H](O)[C@@H](O)CO,inactive,inactive,,inactive,inactive,inactive,13.8 µM (active),,,,inactive,
CC(=O)c1ccc(C)cc1,inactive,inactive,inactive,inactive,inactive,inactive,,inactive,inactive,,,
c1coc(CNc2ncnc3nc[nH]c23)c1,inactive,inactive,,inactive,,inactive,,inactive,,,,
C/C=C(\C)C(=O)OC/C=C(\C)CCC=C(C)C,inactive,inactive,,inactive,,inactive,,inactive,,,,
COc1ccc(OC)cc1,inactive,inactive,,inactive,,inactive,,,inactive,,inactive,
